PubChem BioAssay (NCI)
Compounds without any hit were thinned out: in the full panel of roughly 83,000, 20% have a hit.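 Treatment: one concentration, 48 hours, 96-well format. Scoring: percent growth, with anything below 10 considered active.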 Unmarked numbers belong to inactive results. Calls of active or inactive are those of the source.

Tests used:
Assay in all cases: NCI-60 one-dose screen, 48 h (100 = growth as untreated, 0 = no growth, -100 = all killed)
Settings in all cases: 10 µM unless noted
[1] = tested on: HCT-15 colon
[2] = tested on: HT29 colon
[3] = tested on: SNB-75 CNS
[4] = tested on: SNB-19 CNS
[5] = tested on: U251 CNS
[6] = tested on: PC-3 prostate
[7] = tested on: SK-MEL-5 melanoma
[8] = tested on: UACC-62 melanoma
[9] = tested on: LOX IMVI melanoma
[10] = tested on: SK-MEL-28 melanoma
[11] = tested on: SK-MEL-2 melanoma
[12] = tested on: EKVX NSCLC
[13] = tested on: SN12C renal
[14] = tested on: UO-31 renal
[15] = tested on: TK-10 renal
[16] = tested on: ACHN renal
[17] = tested on: CAKI-1 renal
[18] = tested on: A498 renal
[19] = tested on: MOLT-4 leukemia
[20] = tested on: CCRF-CEM leukemia

Row | SMILES | growth [1] | growth [2] | growth [3] | growth [4] | growth [5] | growth [6] | growth [7] | growth [8] | growth [9] | growth [10] | growth [11] | growth [12] | growth [13] | growth [14] | growth [15] | growth [16] | growth [17] | growth [18] | growth [19] | growth [20] [%]
1 | CCCCCCCCn1ccc2cc(NC(=O)Cn3cc(CN4CCCCC4)nn3)ccc21 | -40.7% (active) | -61.2% (active) | 73.4% | -49.2% (active) | -53.6% (active) | 54.6% | -93% (active) | -81.4% (active) | -80.3% (active) | -85.4% (active) | 35.6% | 85% | 34.5% | -96.6% (active) | 75.7% | 57.5% | -45% (active) | 97% | 8.5% (active) | 
2 | N#CC1=C(N)Oc2c(sc3c(Br)cccc23)C1c1ccc(F)cc1 (stereo not given) | 10.3% | 1.78% (active) | 34.3% | 47.8% | 21.4% | 23.6% | 23.6% | 26.4% | 27.4% | 57.6% | 37% | 45.6% | 27.4% | 34.4% | 43.1% | 30.7% | 46.6% | 17.8% | 5.38% (active) | 18.4
3 | Cc1ccc2c3c(c(=O)[nH]c2c1)C1(C(C#N)=C(N)O3)c2cc(Br)ccc2-c2ccc(Br)cc21 | 11.4% | -14.7% (active) | -26.8% (active) | -30% (active) | -66.4% (active) | -30.2% (active) | 61.4% | 40.1% | 2.99% (active) | 48.7% | 32.6% | -32.9% (active) | -32.3% (active) | -62.3% (active) | -36.2% (active) | -15.8% (active) | -64.3% (active) | -18.8% (active) | 21.3% | 32.6
4 | N=C(N)c1ccc(-c2ccc(-c3ccc(F)cc3)o2)o1 | -0.304% (active) | -20.3% (active) | 20% | 26.7% | -11.7% (active) | 19.3% | 21.7% | 57.5% | -61.6% (active) | 65.1% | 35.6% | 47.5% | 37.4% | 15.5% | 49.9% | 27.2% | 31.3% | 37.1% | 8.09% (active) | 
5 | CCOC(=O)c1cn2ncnc(Oc3ccc(NC(=O)NC4CCCCC4)c(Cl)c3)c2c1C | 69.4% | 81.6% | 0.475% (active) | 66.1% | 49.3% | 67.7% | 84.5% | 80.4% | 54.9% | 93.9% | 103% | 74.3% | 72.8% | 79% | 111% | 61.5% | 85% | 76.5% | 75.1% | 
6 | O=C(Nc1ncc(Cc2ccc(Cl)c(C(F)(F)F)c2)s1)c1ccc2nnsc2c1 | 40.4% | 57.7% | 90.8% | 46.2% | 42.7% | 38.3% | 38.3% | 6.95% (active) | 29.3% | 54.7% | 47.5% | 39.4% | 58.2% | 40.9% | 48.3% | 43.7% | 28.1% | 82% | 30.9% | 45.5
7 | c1ccc(C2=NN[C@H](c3cn(-c4ccccc4)nc3-c3ccccc3)C2)cc1 | 86.5% | 65.2% | -32.7% (active) | 55% | 7.2% (active) | 43.5% | 64% | 90.3% | 24.4% | 50.2% | 54.8% | 41.4% | 46.6% | 9.32% (active) | 17.9% | -4.87% (active) | 4.95% (active) | 54.5% | 80.5% | 89.3
8 | C[C@@H]1CCC[C@H]1CC(N)C(=O)O (stereo not given in full) | 90.6% | 116% | 103% | 117% | 114% | 96.8% | 98.5% | 116% | 91.3% | 108% | 132% | 98.4% | 114% | 99% | 130% | 99.5% | -76.8% (active) | 97.9% | 114% | 104
9 | COC(=O)c1cc(-c2ccc(OC)cc2)[nH]c1N/N=C/c1c(Cl)cccc1Cl | 16.4% | -56.5% (active) | -10.6% (active) | 19.1% | 7.09% (active) | 16.2% | -2.73% (active) | 21.3% | 24.2% | 34% | 52.9% | 20.1% | 26% | 27.9% | 47.8% | 39.3% |  | -2.53% (active) | 12.4% | 12.2
10 | COc1ccc(-c2csc(N(C(=O)N3CCN(c4cc5c(cc4F)c(=O)c(C(=O)O)cn5C4CC4)CC3)c3ccccc3)n2)cc1 | 9.72% (active) | 3.36% (active) | 22.5% | 20.8% | 19.1% | 9.97% (active) | -21.6% (active) | 13% | 2.06% (active) | 36.3% | 0.424% (active) | 15.8% | 6.41% (active) | 4.2% (active) | 32.1% | -62.5% (active) | 6% (active) | 3.67% (active) | 16% | 
11 | CCCCCCNC(=O)Oc1ccc(/C(=C(/C)Cc2ccc(OC)cc2)c2ccc(OCCCN(C)C)cc2)cc1 | -6.62% (active) | -55.9% (active) | 65.9% | 45.7% | -46.7% (active) | 24.3% | 6.74% (active) | -25.1% (active) | -60.5% (active) | -43.5% (active) | 26.9% | 83% | 45.8% | 0.897% (active) | 51.3% | 37% | 44.5% | 97.3% | -12.3% (active) | 
12 | COc1ccc(OC)c(-c2c(C#N)c(-c3cccs3)nc3c2c(-c2ccccc2)nn3-c2ccccc2)c1 | 104% | 97.4% | 89% | 96.6% | 100% | 93.5% | 102% | 90.2% | 104% | 107% | 107% | 99.7% | 99.3% | 97.1% | 108% | 102% |  | 103% | 99.4% | 99.7
13 | CCc1nc2c(=O)[nH]cnc2o1 | 110% | 108% | 82.5% | 112% | 99% | 99.4% | 103% | 108% | 94.2% | 106% | 113% | 104% | 109% | 75.7% | 108% | 105% |  | 102% | 108% | 108
14 | CC(=O)n1nc(C(=O)OC(C)C)c2cc(C)c(C)cc21 | 90.9% | 97.8% | 80.7% | 98.5% | 86.3% | 74.2% | 92% | 97.6% | 97% | 114% | 106% | 99% | 105% | 94.4% | 98.6% | 101% |  | 104% | 84.8% | 84.7
15 | O=C1Nc2ccccc2[C@]12CC(c1ccccc1)=NN2 | 31.6% | 15.8% | 62.2% | 52.7% | 38.9% | 38.5% | 30.2% | 19.5% | 40.2% | 59.2% | 44.9% | 50.7% | 59.5% | 49.5% | 79.7% | 54.3% | 38.7% | 60% | 43.2% | 
